From PubChem
SMN2 splice up – SMN2 splice variant enhancement | 2.8% of 210,000 active | Potency, µM (titrated, usually from 46.1 µM), inactives show at the highest dose activity change, positive = activation, usual class: activators | AID 1458 | HEK293 SMN2-luciferase splicing reporter, luminescence, 30-36 h; further: % of control where 0% means no effect; nearly all actives have a fitted effect of over 55% in size
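HEK293 cells carry an SMN2 minigene-luciferase reporter in which exon 7 inclusion puts luciferase in frame. Cells were seeded at 2000 cells/well, attached for 10-12 hours, then exposed to compounds for 30-36 hours at 37C before ONE-Glo luminescence.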
Rab9 promoter act – activates the Rab9 promoter. Huh7 Rab9 promoter-luciferase reporter, luminescence, 24 h. Potency, µM (doses to about 9.22 µM), for the others: at the highest dose activation, negative = inhibition, hits mostly activators. 2.8% of 320,000 active. AID 485297; further: % of control where 0% means no effect; nearly all actives have a fitted effect of over 60% in size
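Measured in stably transfected Huh7 cells bearing a Rab9 promoter–luciferase construct: 24 h compound treatment at 37 °C, followed by luminescence detection.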
FLuc modulator – firefly luciferase modulation, counter-screen for miR-21 project; P08659; purified FLuc, Km substrates, luminescence inhibition; Potency, µM (titrated, usually from 57.5 µM), for the others: at the highest dose activity change, negative = inhibition, most hits filed as inhibitors; 6.9% of 360,000 active; AID 588342;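 further: plate controls were vehicle for no effect and reference inhibitor for full effect; nearly all actives have a fitted effect of over 55% in size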
Target sequence (P08659 whole entry, looked up): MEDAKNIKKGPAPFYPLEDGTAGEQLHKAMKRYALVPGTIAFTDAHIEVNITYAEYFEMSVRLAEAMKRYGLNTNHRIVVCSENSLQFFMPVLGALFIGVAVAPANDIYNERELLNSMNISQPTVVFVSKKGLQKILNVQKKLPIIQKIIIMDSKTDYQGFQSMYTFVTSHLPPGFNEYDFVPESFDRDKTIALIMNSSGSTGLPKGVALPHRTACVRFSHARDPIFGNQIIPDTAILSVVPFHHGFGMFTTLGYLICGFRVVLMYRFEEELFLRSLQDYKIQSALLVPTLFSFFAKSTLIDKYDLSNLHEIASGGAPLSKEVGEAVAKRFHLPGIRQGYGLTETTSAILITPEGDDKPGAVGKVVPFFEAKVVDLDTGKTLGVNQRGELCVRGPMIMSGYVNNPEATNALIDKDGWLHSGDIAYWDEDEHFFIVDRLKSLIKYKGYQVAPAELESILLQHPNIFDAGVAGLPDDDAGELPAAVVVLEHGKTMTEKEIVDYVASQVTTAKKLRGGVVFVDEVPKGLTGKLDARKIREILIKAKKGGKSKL
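Purified P. pyralis luciferase, 10 nM final, with Km-level 10 uM D-luciferin and 10 uM ATP in 50 mM Tris acetate pH 7.5, 10 mM Mg acetate, 0.01% Tween-20, 0.05% BSA; 6-point qHTS titration about 60 µM downward; luminescence read.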
ELG1 genotoxic – inducers of genotoxicity in HEK293T ELG1-luciferase cells; Potency, µM (series often up to 46 µM), without a hit: at the top dose activity change, positive = activation, most hits filed as activators; AID 504466; HEK293T ELG1-luciferase reporter, luminescence, 16 h; 1.3% of 330,000 active; further: % of control where 0% means no effect; nearly all actives have a fitted effect of over 60% in size
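Genotoxic stress is detected as increased luminescence from luciferase-tagged ELG1 in HEK293T cells, measured with ONE-Glo after a 16 hr treatment at 37 °C.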
NPC1 prom act – activators of NPC1 promoter; Potency, µM (highest dose often 9.22 µM), for the others: at the highest dose activation, actives largely listed as activators; Huh7 NPC1 promoter luciferase reporter, 24 h; 2.4% of 320,000 active; further: % of control where 0% means no effect; nearly all actives have a fitted effect of over 60% in size
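Stable NPC1-promoter luciferase Huh7 line; cpd (DMSO) 24 h, 37 °C, 5% CO2; Amplite luciferase reagent 10 min RT; luminescence readout. qHTS format.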
* marks the source's active call; other numbers are inactive results; [ ] = another dose, or the depositor's remark. Rows were chosen to be rich in hits. Some 7.5% of all compounds tested hit in one or more screens of this group. The call rests on the fitted dose curve; in most records, active means well fitted curve in the direction sought with a large enough effect; inconclusive means small, poorly fitted or top-dose-only effect, or another doubt; inactive means no such curve, though single readings can be large; an effect the other way counts as inactive or inconclusive. Potency means the concentration at half of the fitted maximal effect.

What do the screens show for `Cc1ccc2cc(NC(=O)c3cccc(F)c3)ccc2n1`?
Rab9 promoter act: 0.56µM*; FLuc modulator: 2.7µM*; ELG1 genotoxic: 2.6µM*; NPC1 prom act: 0.63µM*

Results for O=C(Oc1ccc2c3c(c(=O)oc2c1)CCCC3)c1ccco1 ?
SMN2 splice up: 6%; Rab9 promoter act: -1%; FLuc modulator: 17µM*; ELG1 genotoxic: 1%; NPC1 prom act: -5%

What do the screens show for `CC(=O)c1cccc(NC(=O)N2C3CCCC2CC(NC(=O)C2CC2)C3)c1` (stereo not given)?
Rab9 promoter act: 2%; FLuc modulator: -2%; ELG1 genotoxic: 3%; NPC1 prom act: 1%

What do the screens show for `CCC(C(=O)Nc1ccc(F)cc1F)n1nc(-c2ccccc2)c2c(c1=O)CCCC2` (stereo not given)?
SMN2 splice up: 2%; FLuc modulator: -12%

Results for CCCCOc1cccc(C(=O)N(Cc2sccc2C)C2CCS(=O)(=O)C2)c1 (stereo not given) ?
SMN2 splice up: -26%; FLuc modulator: -8%

Results for CCCOc1ccc(C(=O)Nc2ccc(N(C)C)cc2)cc1 ?
SMN2 splice up: 92%; Rab9 promoter act: inconclusive; FLuc modulator: 0.76µM*; ELG1 genotoxic: 5.6µM*; NPC1 prom act: 15%

How did Cc1cc(C(=O)COC(=O)c2ccc(O)cc2)c(C)n1CC1CCCO1 (stereo not given) do in these assays?
SMN2 splice up: 23%; Rab9 promoter act: 4µM*; FLuc modulator: 4.8µM*; ELG1 genotoxic: inconclusive; NPC1 prom act: 1.8µM*

Results for N/C(=N\OC(=O)/C=C/c1ccccc1)c1ccncc1 ?
SMN2 splice up: 3%; Rab9 promoter act: 1.8µM*; FLuc modulator: 6µM*; ELG1 genotoxic: inconclusive; NPC1 prom act: 3.2µM*

Results for CCN(CC(=O)Nc1ccc2c(c1)OCCO2)C(=O)/C=C/c1cccc(Br)c1 ?
Rab9 promoter act: 17%; FLuc modulator: 15µM*; ELG1 genotoxic: inconclusive; NPC1 prom act: 14%

How did O=C(COc1ccc2c(c1)OCO2)Nc1ccc2c(c1)oc1ccccc12 do in these assays?
Rab9 promoter act: 12%; FLuc modulator: -2%; ELG1 genotoxic: 5%; NPC1 prom act: 9%

How did COc1cccc(/C=N/NC(=O)CNC(=O)COc2cccc(C)c2)c1O do in these assays?
Rab9 promoter act: -37%; FLuc modulator: -5%; ELG1 genotoxic: 13%; NPC1 prom act: -42%

How did Cn1c(Nc2ccc(F)cc2)nc2ccccc21 do in these assays?
Rab9 promoter act: 1%; FLuc modulator: inconclusive; ELG1 genotoxic: 2%; NPC1 prom act: -2%

What do the screens show for `O=C(NCc1ccco1)c1ccc(Cn2c(SCc3ccccc3)nc3cccnc32)cc1`?
FLuc modulator: 6.7µM*

Results for CC(=O)Nc1ccc(NC(=O)c2ccccc2F)cc1 ?
SMN2 splice up: inconclusive; Rab9 promoter act: -6%[1.84 µM]; FLuc modulator: inconclusive; ELG1 genotoxic: inconclusive; NPC1 prom act: 16%

How did COc1ccc(N(C)S(=O)(=O)c2ccc(Cl)c(C(=O)NNC(=O)c3ccccc3O)c2)cc1 do in these assays?
Rab9 promoter act: 0%; FLuc modulator: inconclusive; ELG1 genotoxic: 0%; NPC1 prom act: 0%

Results for CCC(CC)C(=O)Nc1ccc(S(=O)(=O)N2CCC(c3nc4ccccc4s3)CC2)cc1 ?
FLuc modulator: -1%

Results for CCOC(=O)c1cc2c(nc1NC(=S)Nc1ccccc1)CC(C)(C)OC2 ?
SMN2 splice up: -1%; Rab9 promoter act: -1%; FLuc modulator: -1%; ELG1 genotoxic: 3%; NPC1 prom act: 4%

What do the screens show for `CCC(=O)Nc1cc2[nH]c(=O)cc(C)c2cc1C`?
SMN2 splice up: 13%; Rab9 promoter act: -7%; FLuc modulator: 7%; ELG1 genotoxic: 2%; NPC1 prom act: 1%

How did O=c1c(Cl)c(N2CCN(c3ccc(F)cc3)CC2)cnn1-c1nc2ccccc2s1 do in these assays?
SMN2 splice up: 13µM*; Rab9 promoter act: inconclusive; FLuc modulator: 19µM*; ELG1 genotoxic: inconclusive; NPC1 prom act: 29%

Results for Nc1cc(N)nc(SCCOc2ccccc2F)n1 ?
SMN2 splice up: 13µM*; Rab9 promoter act: inconclusive; FLuc modulator: inconclusive; ELG1 genotoxic: inconclusive; NPC1 prom act: 28%

What do the screens show for `O=C(N/N=C/c1cn(-c2ccccc2)nc1-c1cc2ccccc2o1)c1ccncc1`?
SMN2 splice up: 7.1µM*; Rab9 promoter act: 2.2µM*; FLuc modulator: 1.9µM*; ELG1 genotoxic: inconclusive; NPC1 prom act: 2.8µM*

Results for Cc1ccc(CCNC(=O)CSCc2ccc(F)cc2)cc1 ?
Rab9 promoter act: -5%; FLuc modulator: 3%; ELG1 genotoxic: -1%; NPC1 prom act: 1%

How did O=C1CC(N2CCN(c3nc4ccccc4s3)CC2)C(=O)N1c1ccc(F)cc1 (stereo not given) do in these assays?
SMN2 splice up: 12%; Rab9 promoter act: 1%; FLuc modulator: -1%; ELG1 genotoxic: 1%; NPC1 prom act: 3%

How did Cc1cc(/C=N/NC(=O)c2ccsc2)c(C)n1-c1cnccn1 do in these assays?
SMN2 splice up: 24%; Rab9 promoter act: inconclusive; FLuc modulator: 19µM*; ELG1 genotoxic: inconclusive; NPC1 prom act: 18%

Results for Cc1cc(C(=O)COc2cccc(-n3cnnn3)c2)c(C)n1-c1ccccc1 ?
SMN2 splice up: -32%; Rab9 promoter act: 23%; FLuc modulator: 3µM*; ELG1 genotoxic: -9%; NPC1 prom act: 3%

What do the screens show for `O=C(Nc1nc2ccc(S(=O)(=O)N3CCCC3)cc2s1)c1cccs1`?
SMN2 splice up: 11%; Rab9 promoter act: 20%; FLuc modulator: inconclusive; ELG1 genotoxic: 1%; NPC1 prom act: -6%

Results for CN(C)c1ccc(C(=O)C(=O)c2ccccc2)cc1 ?
Rab9 promoter act: inconclusive; FLuc modulator: 24µM*; ELG1 genotoxic: 17%; NPC1 prom act: 18%

Results for Cc1cccc(/C(N)=N/OC(=O)c2ccc3c(c2)OCO3)c1 ?
SMN2 splice up: 25µM*; Rab9 promoter act: 2.8µM*; FLuc modulator: 0.19µM*; ELG1 genotoxic: 9.2µM*; NPC1 prom act: 2.8µM*

What do the screens show for `Cc1ccc(C(=O)NCCSC(C)(C)C)cc1`?
SMN2 splice up: 10µM*; Rab9 promoter act: 0.56µM*; FLuc modulator: inconclusive; ELG1 genotoxic: 1.8µM*; NPC1 prom act: 0.5µM*

How did COc1cc([N+](=O)[O-])cc(CN2CCCCC2)c1O do in these assays?
SMN2 splice up: -4%; Rab9 promoter act: 17%; FLuc modulator: -1%; ELG1 genotoxic: 0%; NPC1 prom act: 0%

What do the screens show for `COc1ccc(-c2cc(C(=O)N3CCCC3)c3ccccc3n2)cc1OC`?
Rab9 promoter act: 0%; FLuc modulator: inconclusive; ELG1 genotoxic: -7%; NPC1 prom act: 4%
